{"source": "PubChem BioAssay AID1852", "about": "(Sanford-Burnham Center for Chemical Genomics, 2009)", "note": "Hit rate of the full screen: of about 2,500 compounds, about 1,100 (44%) were called active.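 The calls were made as follows: active = inhibition above 50% at 4 µM in the single-point screen; inactive = inhibition of 50% or less.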 The set was probably picked from earlier hits. The list shows a part of the results."}
{"assay": "TNF-a-driven NF-kB reporter inhibitors, primary screen, selectivity assay for NOD1/NOD2 signaling inhibitor project, cell-based, HEK293T NF-kB-Luc, luminescence (AID 1852)", "details": "TNF-a induced, 14 h, at 4 µM, active compounds read high"}
{"compound": "O=C(Nc1ccc(Oc2cccnc2)nc1)c1ccc(C(F)(F)F)cc1", "inhibition": "42.6% (inactive)"}
{"compound": "O=C(Nc1nc(-c2cc(F)ccc2F)cs1)c1ccccn1", "inhibition": "91.2% (active)"}
{"compound": "O=C1N/C(=N\\N=C\\c2ccccn2)SC1Cc1cccc(SC(F)F)c1", "note": "(configuration not stated)", "inhibition": "109% (active)"}
{"compound": "CN1C(=O)/C(=C/c2cc(N=Nc3ccccc3)ccc2O)SC1=S", "inhibition": "98.2% (active)"}
{"compound": "C/C(=N\\NC(=O)c1cc(C2CC2)nc2ccccc12)c1ccc(O)cc1O", "inhibition": "66.6% (active)"}
{"compound": "N#C/C(=C(/O)COC(=O)CSc1ccc(Cl)cc1)c1nc2ccccc2[nH]1", "inhibition": "93.2% (active)"}
{"compound": "O=C(Nc1nnc(-c2ccc(F)cc2)o1)c1cccc([N+](=O)[O-])c1", "inhibition": "89.2% (active)"}
{"compound": "Nc1nn2c(-c3ccccc3)cc(=O)[nH]c2c1N=Nc1ccc(Br)cc1", "inhibition": "78.7% (active)"}
{"compound": "Cc1ccc(C)c(Oc2cc(NC(=O)CCCn3nc(C)c([N+](=O)[O-])c3C)cc([N+](=O)[O-])c2)c1", "inhibition": "-13.6% (inactive)"}
{"compound": "Cc1nnc(N2CCCC(C(=O)Nc3cc(F)ccc3F)C2)c2nn(-c3ccccc3)c(C)c12", "note": "(configuration not stated)", "inhibition": "95.7% (active)"}
{"compound": "CCOc1cccc2sc(NC(=O)CCS(=O)(=O)c3ccccc3)nc12", "inhibition": "-6.7% (inactive)"}
{"compound": "O=[N+]([O-])c1ccc(N/N=C/c2sc(N3CCOCC3)nc2-c2ccccc2)c(S(=O)(=O)Nc2ccccc2Cl)c1", "inhibition": "88.5% (active)"}
{"compound": "COC(=O)c1sccc1NC(=O)CSc1ccccc1NS(=O)(=O)c1ccc(Br)cc1", "inhibition": "26.3% (inactive)"}
{"compound": "CC(=O)c1ccc(Nc2nc3ccccc3nc2NS(=O)(=O)c2cccs2)cc1", "inhibition": "12.2% (inactive)"}
{"compound": "Cc1ccc(C)c(N2CCN(C(=O)C34CC5CC(C3)CC(n3nnc(C)n3)(C5)C4)CC2)c1", "inhibition": "25.2% (inactive)"}
{"compound": "O=S(=O)(c1ccc2c(c1)OCCO2)N1CCN(c2ncnc3sccc23)CC1", "inhibition": "53.4% (active)"}
{"compound": "COc1cc(/C=C2/C(=O)NN(c3ccc(Cl)cc3)C2=O)cc(Br)c1O", "inhibition": "-1.7% (inactive)"}
{"compound": "COc1ccc(-c2c(C(F)(F)F)[nH]n3c(=O)cc(-c4ccccc4)nc23)cc1", "inhibition": "55.7% (active)"}
{"compound": "COC(=O)/C=C\\C(=O)Nc1cccc([N+](=O)[O-])c1", "inhibition": "28.4% (inactive)"}
{"compound": "CCCCCOc1ccc(/C=C/c2c([N+](=O)[O-])c(=O)n(C)c(=O)n2C)cc1", "inhibition": "21.4% (inactive)"}
{"compound": "O=C(Cc1ccc(Cl)cc1)c1c[nH]c(C(=O)NCc2cccnc2)c1", "inhibition": "90.1% (active)"}
{"compound": "NC(=O)c1c(NC(=O)C(=O)N2CCOCC2)sc2c1CCCC2", "inhibition": "29.8% (inactive)"}
{"compound": "c1ccc2c(c1)oc1c(Nc3ccc(CN4CCOCC4)cc3)ncnc12", "inhibition": "4.6% (inactive)"}
{"compound": "CC1=C(/C=C/C(C)=N\\NC(=O)c2ccncc2)C(C)(C)CCC1", "inhibition": "3.5% (inactive)"}
{"compound": "Cc1nn(-c2ccccc2)c2nc(C(Cl)(Cl)Cl)[nH]c(=O)c12", "inhibition": "23.6% (inactive)"}
{"compound": "COc1ccc(OC)c(/C=C/c2ccc3cccc(O)c3n2)c1", "inhibition": "105% (active)"}
{"compound": "COc1cc(/C=C/C(=O)c2ccc(NS(=O)(=O)c3ccc(C)cc3)cc2)cc(OC)c1O", "inhibition": "78.9% (active)"}
{"compound": "CC(C)c1ccc(S(=O)(=O)/N=C2/C=C(Sc3ncn[nH]3)C(=O)c3ccccc32)cc1", "inhibition": "84.1% (active)"}
{"compound": "Cc1ccccc1Oc1cc(-n2ncc(Cl)c(Cl)c2=O)ncn1", "inhibition": "103% (active)"}
{"compound": "COc1ccc(CN(C)Cc2nc(Cc3cccc(F)c3)no2)c2cccnc12", "inhibition": "48.3% (inactive)"}
{"compound": "C/C(CC(=O)Nc1cccnc1)=N\\NC(=O)c1ccc([N+](=O)[O-])c(Cl)c1", "inhibition": "15.3% (inactive)"}
{"compound": "C/C(=N\\NC(=O)C1COc2ccccc2O1)c1ccccn1", "note": "(configuration not stated)", "inhibition": "83.2% (active)"}
{"compound": "COc1cc2ncnc(NCc3ccc(C)cc3)c2cc1OC", "inhibition": "0.3% (inactive)"}
{"compound": "CN(C)S(=O)(=O)N1CCC(Oc2cccc(C(=O)NC3CCCCC3)c2)CC1", "inhibition": "20.4% (inactive)"}
{"compound": "O=C1/C(=C\\c2cccnc2)CN(Cc2ccccc2)C/C1=C\\c1cccnc1", "inhibition": "107% (active)"}
{"compound": "N#CC1=C(N)C(C#N)(C#N)C(c2cccnc2)C2CC(c3ccccc3)CC=C12", "note": "(configuration not stated)", "inhibition": "83.6% (active)"}
{"compound": "CCC(C)(C)c1ccc(Oc2ccc(N)cc2)cc1", "inhibition": "75.5% (active)"}
{"compound": "CCn1c(SCc2nc3scc(-c4ccccc4)c3c(=O)[nH]2)nnc1-c1cccs1", "inhibition": "1.6% (inactive)"}
{"compound": "CCOc1ccccc1NC(=O)CSc1nc2nc(-c3cccs3)cc(C(F)(F)F)c2c(=O)[nH]1", "inhibition": "74.5% (active)"}
{"compound": "C=CCn1c(O)c(N=NC(=S)Nc2ccc(OC)cc2)c2ccccc21", "inhibition": "96.3% (active)"}
{"compound": "CCn1nc(C)c(C(=O)Nc2cc(Oc3cc(C)cc(C)c3)cc([N+](=O)[O-])c2)c1C", "inhibition": "24.6% (inactive)"}
{"compound": "Cc1ccnn1CCC(=O)N1CCCC(Nc2ccc(F)c(F)c2)C1", "note": "(configuration not stated)", "inhibition": "21.6% (inactive)"}
{"compound": "O=C(N/N=C\\c1ccc([N+](=O)[O-])s1)C1COc2ccccc2O1", "note": "(configuration not stated)", "inhibition": "17.5% (inactive)"}
{"compound": "CCC1CCCCN1S(=O)(=O)c1ccc(NC(=O)c2ccncc2)cc1", "note": "(configuration not stated)", "inhibition": "9.7% (inactive)"}
{"compound": "O=C(Nc1ccc(N2CCN(C(=O)c3ccccc3)CC2)c(Cl)c1)c1ccc(Br)o1", "inhibition": "67.5% (active)"}
{"compound": "O=C(Nc1ccc(Cl)cc1)c1cccc(N2C(=O)C3C4CCC(C4)C3C2=O)c1", "note": "(configuration not stated)", "inhibition": "3.3% (inactive)"}
{"compound": "CCn1nc(C)c(CNC(=O)c2ccc(OC3CCN(Cc4ccccn4)CC3)cc2)c1C", "inhibition": "50.2% (active)"}
{"compound": "O=S1(=O)C=C(Sc2nnc(-c3ccccc3)o2)c2ccccc21", "inhibition": "70.6% (active)"}
{"compound": "Cc1nn(-c2ccccc2)c(Cl)c1CN(C(=O)CCl)c1ccc(Cl)cc1", "inhibition": "105% (active)"}
{"compound": "Cc1ccc(C(=O)Nc2sc(C)c(-c3ccccc3)c2C(N)=O)cc1[N+](=O)[O-]", "inhibition": "-277% (inactive)"}
{"compound": "CCOc1ccc(Nc2nc(N)nc(CCl)n2)cc1", "inhibition": "65.6% (active)"}
{"compound": "Cc1[nH]nc2ncc(C(=O)c3ccccc3O)cc12", "inhibition": "67.9% (active)"}
{"compound": "O=C(c1cnc(N2CCN(c3ccccn3)CC2)c2ccccc12)N1CCN(c2cccc(Cl)c2)CC1", "inhibition": "53.2% (active)"}
{"compound": "CN1C(=O)C(C)(C)c2cc(S(=O)(=O)N3CCN(c4ccccc4)CC3)ccc21", "inhibition": "16% (inactive)"}
{"compound": "COc1ccc(C(=O)NC(=C(Cl)Cl)S(=O)(=O)c2ccc(C)cc2)cc1", "inhibition": "-46.2% (inactive)"}
{"compound": "CCOC(=O)c1sc(N2C(=O)C(O)=C(C(=O)c3ccco3)C2c2ccco2)nc1C", "note": "(configuration not stated)", "inhibition": "76.1% (active)"}
{"compound": "COc1ccc(C(=O)Nc2ccccc2C(=O)N/N=C/c2ccccn2)cc1OC", "inhibition": "102% (active)"}
{"compound": "CC(/C=C1\\SC(=S)N(c2ccc(C(=O)O)cc2)C1=O)=C\\c1ccccc1", "inhibition": "3.6% (inactive)"}
{"compound": "Cc1sc2ncnc(N3CCN(S(=O)(=O)c4ccc(Br)cc4)CC3)c2c1C", "inhibition": "29.2% (inactive)"}
{"compound": "CCC(C)N(CC(=O)Nc1cccc(C)c1C)C(=O)CCl", "note": "(configuration not stated)", "inhibition": "85.8% (active)"}
{"compound": "O=C1CN(C(=O)Cn2ncc(Cl)c(Cl)c2=O)c2ccccc2N1", "inhibition": "40.3% (inactive)"}
{"compound": "Nc1ccc2c(c1)C(=O)C(=O)c1ccccc1-2", "inhibition": "97.6% (active)"}
{"compound": "CSc1cccc(NS(=O)(=O)c2ccc(-c3coc(C)n3)cc2)c1", "inhibition": "24.6% (inactive)"}
{"compound": "COc1cc(NC(=O)c2cc3ccccc3cc2O)c(OC)cc1Cl", "inhibition": "47.5% (inactive)"}
{"compound": "CCCCN1/C(=C/c2ccc3ccccc3[n+]2CC)Sc2ccccc21", "inhibition": "45.1% (inactive)"}
{"compound": "Cc1ccc(NC(=O)C2CCN(S(=O)(=O)c3ccc4c(c3)NC(=O)C(C)S4)CC2)cc1Cl", "note": "(configuration not stated)", "inhibition": "39.1% (inactive)"}
{"compound": "O=C(O)COc1ccc(-c2nccc(-c3ccccn3)n2)cc1", "inhibition": "43.3% (inactive)"}
{"compound": "CCOc1ccc(CCn2c(-c3ccco3)nc3ccccc3c2=O)cc1OCC", "inhibition": "-36.6% (inactive)"}
{"compound": "CCCCCCCCn1c2c(c(=N)c3c1CCC3)CCCC2", "inhibition": "79.5% (active)"}
{"compound": "Cc1ccc2c(c1)c(/C=C/c1cc[n+](C)cc1)c(C)n2C", "inhibition": "24.2% (inactive)"}
{"compound": "CC(=O)N1CC(C)Sc2ccc(S(=O)(=O)NCc3ccc(Cl)cc3)cc21", "note": "(configuration not stated)", "inhibition": "11.8% (inactive)"}
{"compound": "O=C(NCCCSc1ccccc1)c1cc(Cl)ccc1O", "inhibition": "80.1% (active)"}
{"compound": "Oc1c(C(c2ccc(Cl)cc2)N2CCCC2)cc(Cl)c2cccnc12", "note": "(configuration not stated)", "inhibition": "20% (inactive)"}
{"compound": "O=[N+]([O-])c1ccc(O)c(-c2cc(C(F)(F)F)nc(-c3ccccc3)n2)c1", "inhibition": "93.6% (active)"}
{"compound": "Cc1ccc(NC(=O)CSc2nn(-c3ccccc3)c(=S)s2)cc1S(=O)(=O)N(C)C", "inhibition": "72.3% (active)"}
{"compound": "Cc1ccc(-c2nc3cccnc3s2)cc1NS(=O)(=O)c1ccc2c(c1)OCCO2", "inhibition": "27.3% (inactive)"}
{"compound": "C=C(C(=O)c1ccccc1)C(C)CC(=O)c1ccccc1", "note": "(configuration not stated)", "inhibition": "-8.9% (inactive)"}
{"compound": "CCc1nc(N2CCN(C(=O)CCl)CC2)c2c3c(sc2n1)CC(C)CC3", "note": "(configuration not stated)", "inhibition": "35.2% (inactive)"}
{"compound": "O=C(OCn1ncc(Cl)c(Cl)c1=O)c1ccccc1Cl", "inhibition": "94.2% (active)"}
{"compound": "CCc1ccn2cc(-c3ccc4c(c3)OCO4)nc2c1", "inhibition": "23% (inactive)"}
{"compound": "O=c1cc(CSc2nnc(-c3cccs3)n2Cc2ccccc2)nc2sc3ccccc3n12", "inhibition": "88.7% (active)"}
{"compound": "COc1cc(/C=C2\\CCC/C(=C\\c3ccc(O)c(OC)c3)C2=O)ccc1O", "inhibition": "9.3% (inactive)"}
{"compound": "CC(C)(C)C(=O)Nc1ccc(NC(=O)c2ccco2)nc1", "inhibition": "98.2% (active)"}
{"compound": "COc1ccc(NC(=O)/C(Cl)=C(/Cl)S(=O)Cc2ccccc2)cn1", "note": "(configuration not stated)", "inhibition": "104% (active)"}
{"compound": "O=C(CN1CCN(c2ccccn2)CC1)Nc1cccc(Br)c1", "inhibition": "13.8% (inactive)"}
{"compound": "Cc1cccc(/C=N/NC(=O)c2cccc([N+](=O)[O-])c2)n1", "inhibition": "97.4% (active)"}
{"compound": "COc1ccc(/C=C/C(=O)c2c(C)cc(C)[nH]c2=O)c2ccccc12", "inhibition": "20.8% (inactive)"}
{"compound": "CCc1ccccc1OCC(=O)Nc1nc(-c2cccnc2)cs1", "inhibition": "15.7% (inactive)"}
{"compound": "Cc1csc2ncnc(N3CCN(C(=O)Nc4ccc(OC(F)(F)F)cc4)CC3)c12", "inhibition": "102% (active)"}
{"compound": "CC1CN(CCCCOc2ccc(Cl)c3ccccc23)CC(C)O1", "note": "(configuration not stated)", "inhibition": "8.2% (inactive)"}
{"compound": "CC(=O)c1cccc(NS(=O)(=O)c2ccc(NC(=O)N3CCCCC3)cc2)c1", "inhibition": "19.3% (inactive)"}
{"compound": "CC(C)(C)OC(=O)NCC(=O)Oc1cc2oc(=O)cc(-c3ccccc3)c2cc1Cl", "inhibition": "58% (active)"}
{"compound": "O=C(CCl)Nc1ccccc1C(=O)Nc1ccc2c(c1)OCO2", "inhibition": "10.4% (inactive)"}
{"compound": "O=C(Nc1ccc(Cl)c(Cl)c1)Nc1ccc(Br)cc1F", "inhibition": "106% (active)"}
{"compound": "CC(=O)Nc1nc(C)c(-c2csc(Nc3ccc(O)cc3)n2)s1", "inhibition": "58.5% (active)"}
{"compound": "Cc1nc(CN(C)C(=O)c2cc(COc3ccc4ncccc4c3)on2)cs1", "inhibition": "27.2% (inactive)"}
{"compound": "O=C(Nc1ccc(Br)c2ccccc12)c1ccc2ccccc2c1O", "inhibition": "42.5% (inactive)"}
